Rows were chosen to be rich in hits. Some 3.5% of all compounds tested hit in one or more screens of this group.
MITF primary: inhibitors of human MITF; inhibition, % at 2.6 µM; 650,000 compounds, 0.91% hits; AlphaScreen MITF homodimerization, bead proximity signal; in the data active = inhibition above about 50%;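 note: 0% = vehicle wells with protein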
TEAD-YAP inh: TEAD-YAP interaction inhibition; HEK-TIYL cells, TEAD-Gal4/YAP UAS-luciferase luminescence; inhibition, % at 9.12 µM; 640,000 compounds, 1.4% hits; AID 1259422; in the data active = inhibition above about 32%;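 note: 0% = median of test compound wells and 100% = reference inhibitor wells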
FBW7 activator: activators of human E3 ligase FBW7. Q969H0. AlphaScreen FBW7–phospho-cyclin E peptide binding, activator screen. normalized activity (activation), % at 26.1 µM. 650,000 compounds, 0.13% hits; in the data active = normalized activity above about 1.9%;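 note: purified mutant Fbw7 with reduced substrate affinity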
GPR151 activ: activators of human GPR151. PathHunter beta-arrestin GPR151 cells, luminescence. activation, % at 11.2 µM. 650,000 compounds, 1% hits. AID 1508602; in the data active = activation above about 4.9%;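 note: 0% = median of compound wells and 100% = cells with positive control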
Target sequence (Q8TDV0 whole entry, looked up): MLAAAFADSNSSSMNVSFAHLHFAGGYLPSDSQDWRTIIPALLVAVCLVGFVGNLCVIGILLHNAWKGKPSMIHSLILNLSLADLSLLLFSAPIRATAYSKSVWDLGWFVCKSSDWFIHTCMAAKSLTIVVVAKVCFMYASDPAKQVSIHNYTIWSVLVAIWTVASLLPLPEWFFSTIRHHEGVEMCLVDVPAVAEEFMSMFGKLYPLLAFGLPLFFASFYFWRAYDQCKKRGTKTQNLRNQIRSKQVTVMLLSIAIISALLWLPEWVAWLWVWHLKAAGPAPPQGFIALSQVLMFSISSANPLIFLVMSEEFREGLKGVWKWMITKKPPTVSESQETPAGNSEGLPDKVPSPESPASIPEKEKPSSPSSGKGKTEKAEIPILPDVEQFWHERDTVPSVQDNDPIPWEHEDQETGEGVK
Numbers without * were called inactive; ! = a repeat was not active.

SMILES	MITF primary	TEAD-YAP inh	FBW7 activator	GPR151 activ
O=C(Cn1ccc(=NCc2ccccc2)cc1)c1cccc([N+](=O)[O-])c1	-32	33*	0	0
O=C(NCCOc1ccccc1)c1ccc2ccccc2n1	-14	53*	0	-1
CC(=O)N(C1=C(Nc2ccccc2)C(=O)c2ccccc2C1=O)c1ccccc1	21	9	0	-2
c1cnc2ccc(Nc3nc4ncnc(Nc5ccc(N6CCOCC6)cc5)c4[nH]3)cc2c1	5	36*	3.9*	-2
O=C(c1ccc(-c2nnc(-c3ccccc3)o2)cc1)N1CCOCC1	-14	43*	0	-10
Cc1oc(C2CC2)cc1C(=O)N1CCC(c2ccncc2)CC1	-1	8	0	0
COc1cc(Nc2cc(C)nc(NCc3ccc4c(c3)OCO4)n2)cc(OC)c1OC	16	43*	1	4
CCOC(=O)c1c(C)c(C(=O)NCCCOC)c(C)n1C	4	1	0	1
O=C1CCCN1CCCNc1nc2ncnc(Nc3ccc(N4CCOCC4)cc3)c2[nH]1	17	38*	0	-2
Cc1noc(C)c1C(=O)NCC1Cc2cccc(-c3cnccn3)c2O1 (centres undefined)	3	5	0	-1
CC(C)CNc1nccn2c(-c3ccc(N4CCN(C)CC4)nc3)cnc12	-2	9	0	2
CC(=O)c1ccc(NC(=S)NN(C)C(=S)Nc2ccc(C(C)=O)cc2)cc1	5	6	0	1
CCCCN(CC)S(=O)(=O)c1cc(C(=O)Nc2ccc(Oc3ccccc3)cc2)ccc1F	-4	60*	0	0
COCCCNC(=O)c1cnn2c(C)c(Cc3ccc(Cl)cc3)c(C)nc12	3	5	0	1
O=C(Nc1ccccc1C(=O)NC1CCCCC1)c1cccc(S(=O)(=O)NC2CCCCC2)c1	15	3	0	0
COc1cc(C2Nc3ccccc3NC3=C2C(=O)CC(c2ccccc2Cl)C3)cc(Br)c1O (centres undefined)	4	43*	0	0
CCN(CC(=O)Nc1ccccc1C(F)(F)F)S(=O)(=O)c1ccc2ccccc2c1	-8	1	0	1
O=C(Cn1cnc2ccccc2c1=O)NCCC(=O)Nc1ccc(C(F)(F)F)cc1	-1	-8	1	0
Cc1ccc2nc(-c3cccc(Br)c3)cn2c1	30	85*	0	-7
CCS(=O)(=O)N1CCN(Cc2cc(OC)c(OC)cc2OC)CC1	37	6	0	2
Cc1ccc(CN2CCN(C(=O)c3ccccc3)CC2)cc1	47	-2	0	0
CCOc1ccc(-c2cn3ccsc3n2)cc1	12	43*	0	-2
C/C1=C2N=C(/C=C3N=C(/C(C)=C4\NC(C(CC(N)=O)C4(C)CCC(=O)NCC(C)OP(=O)(O)OC4C(CO)OC(n5cnc6cc(C)c(C)cc65)C4O)C4(C)N=C1C(CCC(N)=O)C4(C)CC(N)=O)C(CCC(N)=O)C\3(C)C)C(CCC(N)=O)C/2(C)CC(N)=O (centres undefined)	-35	33*	0	-9
Cc1ccc(C(=O)NC(=S)NCC(=O)c2ccccc2)cc1	-8	-17	0	3
COC(=O)C1=C(C)N(c2ccc(Cl)cc2)C(=O)/C1=C\c1ccco1	9	6	0	3
SMILES	MITF primary	TEAD-YAP inh	FBW7 activator	GPR151 activ
CCN(CC)c1ccc(/C=C(/C#N)C(=O)Nc2ccc(O)cc2)cc1	17	40*	0	0
CC(C)(C)c1ncn(-c2ccc(Nc3nccc(-c4cn[nH]c4)n3)cc2)n1	2	63*	0	0
Cc1ccc(N2CC(=O)Nc3ccccc3S2(=O)=O)cc1	14	-7	0	1
O=c1c2ccccc2nc(SCc2ccc([N+](=O)[O-])cc2)n1CC1CCCO1 (centres undefined)	-2	2	0	-1
Cc1ccc(-c2ccc(/C=C3/C(=N)N4N=C(Cc5ccccc5)SC4=NC3=O)o2)cc1Cl	-4	-4	0	0
O=C(Nc1cc(C(F)(F)F)ccc1N1CCCC1)c1cc([N+](=O)[O-])ccc1Cl	7	86*	0	-1
c1cc(-n2cnc3c(Nc4ccc(N5CCOCC5)cc4)nc(Nc4ccc(N5CCOCC5)cc4)nc32)cs1	14	35*	0	-2
CCC(C)NCCOCCOc1ccc(Br)cc1 (centres undefined)	26	4	0	1
COc1ccc(C(NC(C)=O)c2cc([N+](=O)[O-])c3cccnc3c2O)cc1 (centres undefined)	48	-8	-1	1
COc1cccc2cc(C(=O)Nc3ccccc3)c(=Nc3ccc(F)cc3)oc12	0	-40	0	0
O=S(=O)(NC1c2ccccc2Oc2ccccc21)c1ccc2c(c1)OCCO2	-3	4	0	-1
CC(C)(c1ccccc1)c1ccc(OCC(=O)NC2CCCC2)cc1	12	-4	1.9*	0
CC(=O)Nc1ccc(Nc2nc(Nc3ccncc3)nc3c2ncn3-c2ccccc2)cc1	-14	45*	3.4*	-2
O=C(NN=C1CCCC1)c1n[nH]c2c1CCCC2	-1	42*	0	1
CCCOc1ccc(C2NC(=O)NC(C)=C2C(=O)OC(C(F)(F)F)C(F)(F)F)cc1 (centres undefined)	17	7	2.1*	1
CCN(CC)S(=O)(=O)c1ccc(-c2csc(=Nc3ccc(F)cc3)n2CCO)cc1	22	46*	0	1
O=C1CCCN1CCCNc1nc(N2CCN(c3ccccn3)CC2)nc2c1ncn2-c1ccccc1	-13	56*	0	-1
Cc1ccc(NC(=O)C2(N3CCN(c4ccccc4)CC3)CCCCC2)cc1	-2	5	0	0
Cc1cc2c(cc3c(=O)n(CC(=O)N4CCc5ccccc5C4)ncn32)s1	32	3	0	-1
COCCNC(=O)c1sc2ncnc(N3CCC(C)CC3)c2c1C	0	-8	0	1
Oc1c(CN2CCCCC2)cc(Br)c2cccnc12	98*	58*	-1	0
COc1ccc(-c2nnn(C3CCN(C(=O)c4cn[nH]c4C)CC3)n2)cc1	-2	11	0	1
O=C1CC(Sc2nc(-c3ccc(Cl)c(Cl)c3)cc(C(F)(F)F)n2)C2COC1O2 (centres undefined)	8	-5	0	1
CC(=O)Nc1ccccc1NC(=O)C/C(C)=N/NC(=O)C(=O)NC1CCCCC1	7	5	0	0
COc1cccc(/C=N\NC(=O)c2c(C)nc3cc(C)ccn23)c1O	50	78*	-1	-1
CC(C)(C)n1ncc2c(=O)n(CC(=O)OCc3ccccc3)cnc21	0	82*	0	-1

Screening results as filed in PubChem BioAssay.
